Data taken from PubChem BioAssay (NCATS).
Results filed as inconclusive are left out. Active and inactive are the calls of the source. The call rests on the fitted dose curve; in most records, active means well fitted inhibition curve with a large enough effect; inconclusive means small, poorly fitted or top-dose-only effect; inactive means flat fitted curve, though single readings scatter.

How the values were obtained:
Experiment in all cases: qHTS profiling for inhibitors of Plasmodium falciparum proliferation (AID 504749); further: nearly all actives have a fitted effect of over 60% in size
Conditions in all cases: P. falciparum in erythrocytes, SYBR Green DNA, 72 h; series mostly up to 28.7 µM
CP250 = system: CP250
Procedure, shortened: (§1)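 SYBR Green fluorescence of parasite DNA, read after lysis and overnight dark incubation, measured growth over 72 h in erythrocyte culture at 0.3% parasitemia and 2.5% hematocrit. Data normalised to DMSO and 0.29 uM artemisinin, with plate-drift correction.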

CP252 = system: CP252
Procedure, shortened: as §1

CP256 = system: CP256
Procedure, shortened: as §1

CP262 = system: CP262
Procedure, shortened: as §1

CP265 = system: CP265
Procedure, shortened: as §1

CP268 = system: CP268
Procedure, shortened: as §1

CP269 = system: CP269
Procedure, shortened: as §1

CP286 = system: CP286
Procedure, shortened: as §1

CP291 = system: CP291
Procedure, shortened: as §1

CP297 = system: CP297
Procedure, shortened: as §1

CP305 = system: CP305
Procedure, shortened: as §1

CP315 = system: CP315
Procedure, shortened: as §1

CP325 = system: CP325
Procedure, shortened: as §1

CP329 = system: CP329
Procedure, shortened: as §1

CP335 = system: CP335
Procedure, shortened: as §1

DFO2036 = system: DFO2036
Procedure, shortened: as §1

DIV17 = system: DIV17
Procedure, shortened: as §1

DIV30 = system: DIV30
Procedure, shortened: as §1

Dd2 = system: Dd2
Procedure, shortened: as §1

ECU = system: ECU
Procedure, shortened: as §1

FAB9 = system: FAB9
Procedure, shortened: as §1

GB4 = system: GB4
Procedure, shortened: as §1

HB3 = system: HB3
Procedure, shortened: as §1

JCK = system: JCK
Procedure, shortened: as §1

N140 = system: N140
Procedure, shortened: as §1

P93_24 = system: P93_24
Procedure, shortened: as §1

P94_40 = system: P94_40
Procedure, shortened: as §1

PAD = system: PAD
Procedure, shortened: as §1

PC49 = system: PC49
Procedure, shortened: as §1

SC27B = system: SC27B
Procedure, shortened: as §1

TAB109 = system: TAB109
Procedure, shortened: as §1

TAB113 = system: TAB113
Procedure, shortened: as §1

TAB165 = system: TAB165
Procedure, shortened: as §1

Measured: Potency

CO[C@H]1[C@@H](O)CC(OC2[C@@H](O)CC(OC3[C@@H](O)C[C@H](OC4CC[C@@]5(C)C(CCC6C5CC(O)[C@]5(C)[C@H](C7=CC(=O)OC7)CCC65O)C4)O[C@@H]3C)O[C@@H]2C)O[C@@H]1C (stereo partly drawn)
inactive: CP250 | CP252 | CP256 | CP262 | CP265 | CP268 | CP269 | CP286 | CP291 | CP297 | CP305 | CP315 | CP325 | CP329 | CP335 | DFO2036 | DIV17 | DIV30 | Dd2 | ECU | FAB9 | GB4 | HB3 | JCK | N140 | P93_24 | P94_40 | PAD | PC49 | SC27B | TAB109 | TAB113 | TAB165
